# aSyn 5UTR act – Activators via SNCA 5'UTR binding, MLPCN; alpha-synuclein 5'UTR reporter, activators screen; activity score, % (tested at 7.5 µM), hits read low; 7.1% of 300,000 active; AID 1814; in the data active = activity score below about -60%
# Numbers without * were called inactive. Only a sample is shown.
SMILES,aSyn 5UTR act
CCC(=O)Nc1cccc(-c2csc(-c3ccccc3)n2)c1,-121*
Cc1oc2c(c1C(=O)N1CCC(C)CC1)C(=O)c1ccccc1C2=O,83
Clc1ccccc1CSc1ncn(-c2ccccc2)n1,-185*
CCCCOc1ccc(CSC2=NCCN2)cc1[N+](=O)[O-],-82*
C/C(=N\NC(=O)c1ccccc1O)c1ccc(NC(=O)Cc2ccccc2)cc1,-71*
CCN(CC)CCCNC(=O)CCC(=O)Nc1ccc2nc(N3CCC(C)CC3)cc(C)c2c1,-62*
O=C(Nc1nc2ccccc2[nH]1)c1ccccc1F,108
CCOc1ccc(-c2nc(CCl)cs2)cc1,-70*
Cc1ccc(-n2c(-c3ccc(Br)cc3)c[n+]3c2CCc2ccc4cccnc4c2-3)cc1,86
Clc1cc(NCc2cccs2)ccc1N1CCOCC1,-105*
CCN(CC(=O)Nc1ccc2c(c1)OCCO2)C(=O)c1ccc(C(F)(F)F)cc1,-62*
N/C(=N\O)c1ccc(N2CCN(c3ncccc3C(F)(F)F)CC2)nc1,-98*
C#CC[N+](C)(C)CCCCCCCCCC,75
Cc1nc2ccccc2c(=O)n1/N=C/c1ccccc1Cl,-91*
Nc1nc(CSc2ncccn2)nc(Nc2ccccc2)n1,-148*
Cn1nc(OC(=O)Nc2ccccc2)cc1C(F)(F)F,-123*
NS(=O)(=O)c1cccc(NC(=O)c2cc3ccccc3o2)c1,-71*
Clc1ccc(-c2nnc(N3CCOCC3)o2)cc1,-71*
COc1ccc(-c2nn(-c3ccccc3)cc2/C=N/NC(N)=S)cc1OC,90
COc1ccc(C(=O)Nc2cc(C(=O)NCCc3ccccc3)ccc2Cl)cc1,-69*
COc1cccc2cc(-c3ccnc(=S)[nH]3)oc12,-74*
N#C/C(=C\c1ccc(OCc2ccccc2)cc1)C(=O)Nc1ccc(C(=O)O)cc1,-96*
O=C(CCc1ccccc1)Nc1c(F)cccc1F,-133*
CC1(C)CC(=O)C(N=Nc2cccc(S(=O)(=O)N3CCOCC3)c2)=C(O)C1,41
COc1ccc(C(=O)CCNc2cccc(Cl)c2)cc1,-114*
SMILES,aSyn 5UTR act
Cc1ccc2c(CN(C)Cc3ccccc3)cc(=O)oc2c1C,-80*
O=C(OCC(=O)c1c[nH]c2ccccc12)c1ccc(Br)o1,-130*
Cn1c(-c2nnn(-c3ccc(F)cc3)n2)cc2ccccc21,-156*
N/C(=N\OC(=O)c1cccc([N+](=O)[O-])c1)c1cccnc1,-189*
Cc1cccc(C(=O)Nc2sc(C)c(-c3ccccc3)c2C#N)c1,-260*
Cc1cc(N2CCOCC2)ccc1/C=C1/SC(=O)NC1=O,-67*
O=C(O)CCCC(=O)Nc1ccc(OCc2nc3ccccc3s2)cc1,-67*
O=C(Nc1nc2c(F)cc(F)cc2s1)c1ccc([N+](=O)[O-])o1,-69*
Cc1cccc2cc(/C=N/Nc3ccc(C(=O)O)cc3)c(Cl)nc12,-197*
COC(=O)c1c(C)oc2ccc(N(C(=O)c3ccncc3)S(=O)(=O)c3ccc(C)cc3)cc12,110
O=C(Cc1c[nH]c2ccccc12)NCc1cccs1,-63*
CC1CC1C(=O)OCC(=O)Nc1ccc(N=Nc2ccccc2)cc1 (stereo not drawn),-107*
COc1ccccc1C(O)Cc1nc2ccccc2n1C (stereo not drawn),-87*
COc1ccc(/C=C/C2=NC(=C\N(C)C)/C(=O)O2)cc1,-151*
O=C(N/N=C/c1ccc([N+](=O)[O-])s1)c1ccncc1,-64*
C/C(=N\NC(=O)c1ccc(Br)cc1)c1ccccc1,-158*
COc1ccc(C/C(C)=N/NC(=S)Nc2ccccc2F)cc1,-152*
CCC(=O)c1ccc(OCC(O)Cn2nnc3ccccc32)cc1 (stereo not drawn),-74*
O=C(NCc1ccco1)Nc1ccc2nsnc2c1,-76*
Cc1cc(OCc2cc(C(=O)N3CCCCCC3)no2)cc(C)c1Cl,-132*
COc1ccccc1/C=C/c1nc(C#N)c(N(C)C)o1,-196*
COc1cccc(-c2nn(-c3ccccc3)cc2CO)c1,-127*
c1ccc(CCSc2ncnc3nc[nH]c23)cc1,-75*
CC(=O)c1ccc(NCCC(=O)c2ccccc2)cc1,-82*
NC(=O)C1CC(=O)N(c2ccc(OCc3ccc(F)cc3)cc2)C1 (stereo not drawn),-113*
CCC(=O)CCC(=O)c1ccc2ccccc2c1,-92*
O=C(NCc1cccs1)c1ccc(N2CCCCC2)nc1,-131*
CCOC(=O)C1(CCOc2ccccc2)CCN(Cc2ccc(O)c(Cl)c2)CC1,108
CC(C)(C)NC(=O)COC(=O)c1ccccc1Nc1ccc(SC(F)F)cc1,-145*
CCCS(=O)(=O)c1cnc(C2COc3ccccc3O2)nc1N (stereo not drawn),68

# From PubChem BioAssay
